KCNH2 3.1 block: inhibitors of human KCNH2 3.1 potassium channel isoform | actives 0.95% (n = 340,000) | AID 720553 | activity change, % (tested at about 1.8 µM) | U2OS KCNH2 3.1, thallium flux FluxOr; hits give low values;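 active means maximum activity change below -70%; inconclusive means maximum activity change from -70% to -50%; inactive means maximum activity change above -50%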;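 further: thallium influx rate constant from kinetic fluorescence after stimulation buffer; on the % scale 0 is the no-effect control and ±100 the full control effect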
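Normalized rate constant (relative to positive and negative DMSO controls) derived from a 2 min kinetic fluorescence read after stimulation; U2OS cells expressing the 3.1 isoform via virus at 1.77 x 10^8 /mL.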
PTAP TSG101 blk: blocks PTAP/TSG101 interaction to inhibit HIV-1 budding. Potency, µM (highest dose often 115 µM), for inactives: at the top dose activity change, negative = inhibition, actives largely listed as inhibitors. 340,000 tested, under 10 active. Fluorescence polarization, FITC-PTAP peptide / Tsg101 binding. AID 493005; active means well fitted inhibition curve with a large enough effect in the main read-out, with a control signal flat, not every such curve was filed as active; inconclusive means small, poorly fitted or top-dose-only effect, or effect the other way, or a change in a side signal; inactive means no such curve, though single readings can be large or run the other way; further: potency means the concentration at half of the fitted maximal effect; % of control where 0% means no effect
Target sequence (Q99816 whole entry, looked up): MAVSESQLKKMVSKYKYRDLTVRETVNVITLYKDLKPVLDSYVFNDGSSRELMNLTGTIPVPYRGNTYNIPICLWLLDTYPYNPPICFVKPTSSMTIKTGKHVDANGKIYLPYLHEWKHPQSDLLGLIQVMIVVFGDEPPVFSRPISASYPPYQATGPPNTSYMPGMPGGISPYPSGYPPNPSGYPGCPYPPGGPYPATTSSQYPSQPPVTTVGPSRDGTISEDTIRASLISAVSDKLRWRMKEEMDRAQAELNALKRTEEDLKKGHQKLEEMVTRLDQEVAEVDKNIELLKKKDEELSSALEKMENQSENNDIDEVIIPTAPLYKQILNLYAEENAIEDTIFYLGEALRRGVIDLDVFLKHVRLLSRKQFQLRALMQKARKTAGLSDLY
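Tsg101 binding domain (10 uM final) was mixed with compound and a FITC-labeled PTAP peptide (50 nM final) in HEPES pH 7.5 buffer with NaCl, Tween 20, EDTA and TCEP; fluorescence polarization was read after 20 min at r.t.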
KCNH2 WT inh: blocks the wildtype human KCNH2 potassium channel; U2OS, BacMam KCNH2, thallium flux FluxOr; hits give low values; activity change, % at 1.84 µM; actives 0.37% (n = 340,000);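 active means maximum activity change below -70%; inconclusive means maximum activity change between -70% and -50%; inactive means maximum activity change above -50%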; further: on the % scale 0 is the no-effect control and ±100 the full control effect
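U2OS cells transduced with wild-type KCNH2 virus are loaded with FluxOr dye for 45 min, and thallium flux is measured in kinetic reads before and after stimulation buffer. Rate constants are normalized to DMSO controls.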
TRPML1 ag: human mucolipin-1 channel agonism | TRPML1-expressing cells, Ca2+ dye fluorescence, FDSS | activation, % (concentration not given with the values) | Q9GZU1 | actives 0.12% (n = 410,000) | AID 624414; in the data active means activation above about 50%; inconclusive means mostly about 30% to 49%; further: 0% is about no effect
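Agonist activity was taken from a 110 s kinetic Ca2+ dye read on the FDSS after pinning compounds onto TRPML1-DL cells. The cells were seeded at 1,500/well with Tet inducer, incubated about 16 h, then dye-loaded at room temperature.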
TRPML1 inh: blocks the human TRPML1 channel; activity change, negative = inhibition, % (test concentration not listed); Q9GZU1; AID 624415; TRPML1-inducible cells, Ca2+ dye fluorescence, FDSS; hits give low values; inhibition of EC80 agonist-evoked calcium signal; actives 0.02% (n = 390,000); in the data active means activity change below about -50%; inconclusive means between about -30% and that limit;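 further: stimulus is agonist 54-4 at its EC80 concentration; on the % scale 0 is the no-effect control and ±100 the full control effect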
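Calcium fluorescence in TRPML1-DL cells induced overnight with Tet: a 110 s read after compound pin addition, then a 110 s antagonist read after challenge with 54-4 at 4 uM final (EC80).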
GRP78 ERSR act: induces the endoplasmic reticulum stress response in human glioma cells. U87-MG GRP78 promoter luciferase reporter, 16 h. actives 0.02% (n = 420,000). AID 602332. Potency, µM, inactives show at the top dose activation, hits mostly activators; active means well fitted activation curve with a large enough effect; inconclusive means small, poorly fitted or top-dose-only effect; inactive means no such curve, though single readings can be large or run the other way; further: potency means the concentration at half of the fitted maximal effect; series mostly up to about 76 µM; % of control where 0% means no effect; nearly all actives have a fitted effect of over 35% in size
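Stably transfected U87-MG glioma cells carrying a GRP78-based luciferase sensor; 16 h compound incubation. Luminescence end-point read 10 min after Bright-Glo addition at room temperature.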
The depositor's hits bear a star; ? = inconclusive; nt = no result shown. Compounds with a hit are over-represented: about 1% of the library has one in this group of screens.

SMILES	KCNH2 3.1 block	PTAP TSG101 blk	KCNH2 WT inh	TRPML1 ag	TRPML1 inh	GRP78 ERSR act
Cc1cnc(C)c(-c2ccc(F)c3c2OC(CNC(=O)Cc2c(C)[nH]c4ccccc24)C3)n1 (stereo not drawn)	nt	nt	nt	nt	nt	-0.7%
Cc1cccc(CCN(CC(=O)NCc2ccc(F)cc2)C(=O)c2csnn2)c1	-107.7*	-0.8%	-2.7	0.6	13.3	-0.3%
CCOc1ccc2nc(NC(=O)C3CCN(C(=O)c4ccco4)CC3)sc2c1	19.2	-5.9%	-3.4	1.2	12.3	7.7%
COc1ccccc1NC(=O)CN1CCCCC1	8.7	-4.0%	-2.8	0.5	-0.6	-4.3%
CC(=O)c1cc(C)ccc1OC(=O)CCN1C(=O)C2C3c4ccccc4C(c4ccccc43)C2C1=O (stereo not drawn)	-87.1*	2.6%	-7.2	-0.4	14.3	-3.2%
Cc1cnc(SCc2ccccn2)nc1C1CCCN(C(=O)c2cccc(-c3cccc(F)c3)c2)C1 (stereo not drawn)	nt	nt	nt	nt	nt	-4.9%
Cc1cccc2sc(N(CCN(C)C)C(=O)/C=C/c3cccs3)nc12	-23.9	-0.2%	16.2	-1.0	1.1	-5.1%
COc1ccc(C2Nc3ccccc3C(=O)N2Cc2ccco2)cc1COc1ccc([N+](=O)[O-])cc1 (stereo not drawn)	-80.2*	-5.8%	-31.1	1.6	3.2	-1.9%
O=C(NCCc1ccccn1)C1CC12CCN(C(=O)c1c(F)cccc1Cl)CC2 (stereo not drawn)	nt	nt	nt	nt	nt	-3.0%
O=C(N/N=C/c1c(O)ccc2ccccc12)c1cccc(C(F)(F)F)c1	-0.3	0.3%	-16.8	91.5*	19.3	-6.1%
CCOC(=O)N1CCC(Nc2cccc(SC)c2)CC1	-70.7*	-6.9%	32.8	0.1	8.0	2.6%
S=C(NCc1ccccc1)NNc1nc2ccccc2[nH]1	-74.4*	0.9%	0.8	-0.1	-5.8	-1.8%
NC(=O)CC(NC(=O)Cc1ccc(Cl)cc1)c1ccc(NC2CCCC2)c([N+](=O)[O-])c1 (stereo not drawn)	-21.1	0.2%	10.1	0.2	-11.0	-5.1%
CCOc1ccc(NC(=O)CN2CCN(CC(=O)Nc3ccc(F)cc3)CC2)cc1	-89.3*	-1.0%	-91.9*	-0.1	1.8	2.5%
CN(C)CCCN(C(=O)c1ccco1)c1nc(-c2ccc(Cl)cc2)cs1	-79.6*	-3.4%	0.8	nt	nt	-1.3%
CC(C)(S)C(=O)N[C@H](CS)C(=O)O	nt	nt	nt	nt	nt	-1.2%
COc1ccccc1N1CCN(C/C(C)=C/c2ccccc2)CC1	-97.9*	-2.4%	32.6	2.3	16.7	-2.5%
Cc1ccsc1CN1CCc2nnc(CCNC(=O)c3ccc(F)cc3)n2CC1	nt	nt	nt	nt	nt	-7.2%
O=C(NC1CCCC1)C(c1ccsc1)N(C(=O)Cc1cccs1)c1ccc(F)cc1 (stereo not drawn)	-75.9*	-11.3%	-6.9	-0.6	-2.1	-3.6%
COC(=O)C1=CN(c2ccc(OC)cc2)C=C(C(=O)OC)C1c1ccc([N+](=O)[O-])cc1	-73.0*	-3.2%	4.1	1.6	21.9	-3.6%
COc1ccc(Nc2nc(NCc3ccco3)nc(N/N=C/c3ccccc3F)n2)cc1	-96.6*	2.2%	-22.7	2.3	38.5	-0.8%
CCN1CCN(c2ccc(S(=O)(=O)N3CCCCC3)cc2NC(=O)COc2ccc(F)cc2Cl)CC1	-79.9*	-5.4%	-1.1	0.9	53.0	-5.6%
NC(=S)NNc1cccc(Cl)c1	-82.4*	-6.1%	-2.6	1.0	7.2	-1.8%
O=C(CSc1nc2ccccc2c(=O)n1Cc1ccco1)Nc1cccc(O)c1	-21.0	0.8%	0.7	1.3	1.3	7.8%
OCC1(CCc2ccccc2)CCN(Cc2ccc(OC(F)F)cc2)CC1	nt	-0.3%	-182.9*	1.5	-4.3	-2.4%
SMILES	KCNH2 3.1 block	PTAP TSG101 blk	KCNH2 WT inh	TRPML1 ag	TRPML1 inh	GRP78 ERSR act
C/C1=C2N=C(/C=C3N=C(/C(C)=C4\[N-][C@@H]([C@H](CC(N)=O)[C@]4(C)CCC(=O)NC[C@@H](C)OP(=O)([O-])O[C@@H]4[C@@H](O)[C@H](n5cnc6cc(C)c(C)cc65)O[C@@H]4CO)[C@@]4(C)N=C1[C@H](CCC(N)=O)[C@@]4(C)CC(N)=O)[C@H](CCC(N)=O)C\3(C)C)[C@@H](CCC(N)=O)[C@@]/2(C)CC(N)=O.[CH3-].[Co+3]	nt	nt	nt	nt	nt	-11.5%
COc1ccc(-c2nnc(SCC(=O)NC(=O)NCc3ccccc3)o2)cc1	-117.8*	-4.2%	-8.8	1.3	-10.0	-2.6%
O=C(O)C1=C[C@@H](C2CC2)C[C@@H](OCCCCO)O1	2.4	-3.1%	-5.0	-0.5	-6.2	-1.7%
COc1cccc(CC2(CO)CCCN(Cc3[nH]c4ccc(C)cc4c3C)C2)c1 (stereo not drawn)	-99.2*	-2.2%	-88.9*	nt	nt	-18.4%
Cc1ncc2c(c1CNC(=O)c1cncs1)CCN(C(=O)c1ccsc1)C2	nt	nt	nt	nt	nt	-5.2%
O=C1NC(=O)c2c1c(-c1ccccc1)cc1[nH]c3ccc(O)cc3c21	nt	nt	nt	nt	nt	-10.9%
COc1ccc(C)cc1-n1nnnc1SCC1CCCO1 (stereo not drawn)	2.0	-1.3%	-107.3*	-0.4	4.5	1.2%
CCOCCCN(C)C1CCN(C(=O)c2oc3ccccc3c2NC(=O)c2cccc([N+](=O)[O-])c2)CC1	-107.5*	-1.6%	-78.8*	1.3	50.0	-4.5%
Cc1cnc(C)c(-c2cc(F)cc3c2OC(CNC(=O)c2cc(Cl)ccc2F)C3)n1 (stereo not drawn)	nt	nt	nt	nt	nt	-3.4%
Cn1c2ccccc2c2cc(C(=O)N3CCOc4ccc(C(C)(O)CCn5cccn5)cc4C3)ccc21 (stereo not drawn)	nt	nt	nt	nt	nt	-2.7%
CS(=O)(=O)Nc1cc(C(=O)N2CCNC(=O)C2)c2c(c1)ncn2CCc1ccccc1	nt	nt	nt	nt	nt	-7.6%
CCOCC(=O)N1CCN(c2ccc([N+](=O)[O-])cc2)CC1	-73.2*	-2.6%	-95.5*	0.0	-14.9	-2.0%
COc1cc2nc(N(C)C)nc(NC3CCN(C)CC3)c2cc1OC	nt	nt	nt	-0.3	nt	nt
COC(=O)[C@@H]1CCCN1Cc1ccc2c(c1)CN(Cc1cccn1-c1ccccn1)CCO2	nt	nt	nt	nt	nt	1.2%
COc1ccc(-c2nnc(SCC(=O)NCc3ccco3)o2)cc1	-1.8	-1.7%	13.9	-0.2	9.8	-6.6%
COc1cc(-c2cnc3ccccc3c2)cc2c1OCCN(C(=O)CCn1nc(C)cc1C)C2	nt	nt	nt	nt	nt	-0.8%
CCCCN(C(=O)COC(=O)CSc1ccc([N+](=O)[O-])cc1)c1c(N)n(CCC)c(=O)[nH]c1=O	-114.6*	1.9%	-2.9	-0.6	4.4	-3.8%
Cc1c(C(=O)NCC(C)C)sc2ncnc(NCC3CCCO3)c12 (stereo not drawn)	nt	nt	nt	nt	nt	-1.3%
